Screening data as filed in PubChem.
AMA1-RON2 inh – inhibitors of Plasmodium falciparum AMA1-RON2 interaction | Potency, µM (titrated, usually from 58.2 µM), for the others: top-dose activity change, negative = inhibition, most hits filed as inhibitors | AID 720542 | hit rate 0.2% among 360,000 | AlphaScreen AMA1-biotinylated RON2 peptide binding;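 further: 0% = vehicle wells and -100% = peptide control; nearly all actives have a fitted effect of over 45% in size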
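AMA1 (3D7) with his tag at 25 nM final met compounds first, then biotinylated RON2 peptide at 25 nM; detection used donor plus acceptor beads, 10 µg/mL apiece, read by AlphaScreen after 30 min at room temperature.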
Pf growth 48h – P. falciparum growth inhibition at 48 hours (one generation); P. falciparum luciferase growth in erythrocytes, 48 h; hit rate 5.9% among 310,000; Potency, µM (titrated, usually from 28.7 µM), without a hit: at the top dose activity change, negative = inhibition, most hits filed as inhibitors; AID 504832; further: on the % scale 0 is the no-effect control and ±100 the full control effect
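Cell-based growth assay: transgenic P. falciparum expressing firefly luciferase, cultured in red cells within RPMI 1640 containing 0.5% w/v Albumax, 24 mM bicarbonate and gentamycin. A drop in luciferase activity indicates inhibition.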
Pf growth 96h – P. falciparum growth inhibition at 96 hour, primary screen for plastid delayed-death inhibitors; P. falciparum luciferase reporter growth, 96 h; Potency, µM (highest dose often 28.7 µM), for the others: at the top dose activity change, negative = inhibition, hits mostly inhibitors; hit rate 6.9% among 320,000; AID 504834; further: on the % scale 0 is the no-effect control and ±100 the full control effect
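Plates of compound plus infected erythrocytes (2% hematocrit, 0.05% parasitemia final) incubate 96 hours, 37 C, 5% CO2. Detection reagent added; reduced luminescence from the parasites' luciferase reporter flags inhibition.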
Sm TGR inh – blocks Schistosoma mansoni thioredoxin glutathione reductase | AID 485364 | purified TGR, DTNB reduction, TNB absorbance 405 nm | Potency, µM (doses to about 114 µM), for inactives: at the top dose activity change, negative = inhibition, most hits filed as inhibitors | Q962Y6 | hit rate 3% among 360,000; further: on the % scale 0 is the no-effect control and ±100 the full control effect; nearly all actives have a fitted effect of over 60% in size
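Kinetic colorimetric format: TGR-catalysed, NADPH-driven DTNB reduction monitored via TNB absorbance. Enzyme dispensed at 20 nM; compound exposure 15 min at room temperature before reaction start.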
NS1 function inh – blocks influenza NS1 protein function; hit rate 0.4% among 270,000; Potency, µM (top dose mostly 46.1 µM), for inactives: top-dose activity, positive = more growth; AID 2326; calls by dose curve; further: actives are rising curves; nearly all actives have a fitted effect of over 50% in size
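S. cerevisiae expressing influenza A NS1, grown in glucose, washed, then diluted 1:100 into pH 6.0 -URA galactose medium with 23 nl compound. Growth recovery read as OD600; NS1-free strain serves as control.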
* = called active by the depositor; ? = inconclusive; / = no result given; [ ] = dose if it differs, or a comment. Shown are actives, neighbours in structure and some others; about 11% of the full set was active somewhere. Unless noted, the call rests on the fitted dose curve; in most records, active means well fitted curve in the direction sought with a large enough effect; inconclusive means small, poorly fitted or top-dose-only effect, or another doubt; inactive means no such curve, though single readings can be large; an effect the other way counts as inactive or inconclusive. Potency means the concentration at half of the fitted maximal effect.

SMILES | AMA1-RON2 inh | Pf growth 48h | Pf growth 96h | Sm TGR inh | NS1 function inh
CCNC(=S)NNC(=O)c1cc(-c2cc(C)ccc2C)nc2ccccc12 | 78% | ? | 5.2µM* | -10% | -1%
CCCc1cc(NCC2CCCO2)n2c(nc3ccccc32)c1C#N (stereo not given) | 5% | 5.2µM* | / | -2% | -13%
Cc1cccc(C)c1N1C(=O)CC(N2CCSCC2)C1=O (stereo not given) | -6% | -19% | 0% | 45µM* | -2%
Cn1c(C(O)C(O)c2ccccc2)nc2ccccc21 (stereo not given) | -4% | 94% | 3% | -3% | -6%
Cc1nc2c(n1C1CCCCC1)C(=O)c1ccccc1C2=O | -6% | 1.9µM* | 1.3µM* | 0% | 15%
O=C(NC1CCCCCCC1)c1ccc2c(c1)OCO2 | 7% | -60% | 2% | -20% | -31%
COc1ccc(CCN2C(=O)c3ccccc3NC2c2cc(Cl)c(O)c(OC)c2)cc1 (stereo not given) | -13% | ? | 5.2µM* | -33% | 7%
CCN(c1ccc(OC)cc1)S(=O)(=O)c1csc(C(=O)N2CCCC2)c1 | -15% | ? | 9% | -10% | -9%
COc1cccc(/C=C/C(=O)OCC(=O)Nc2ccc(S(=O)(=O)N3CCCC3)cc2)c1 | -2% | 21% | 10% | -1% | ?
CC(Oc1ccc(-c2ccccc2)c(F)c1)c1ccn(S(=O)(=O)c2ccc(Br)cc2)n1 (stereo not given) | -7% | ? | 10µM* | -1% | 17%
COc1cccc(N2CCN(C(=O)c3cc4c(s3)-c3ccccc3OC4)CC2)c1 | -13% | -2% | 4.1µM* | -1% | -6%
COc1ccc(/C=N/NC(=S)Nc2cc(S(=O)(=O)N3CCOCC3)ccc2N2CCOCC2)cc1O | 55% | ? | ? | 0% | 10%
CN(C)c1ccc(S(=O)(=O)N2CCCCC2)cc1NC(=O)CN1C(=O)NC(C)(c2ccccc2)C1=O (stereo not given) | -4% | ? | ? | -6% | /
COc1ccccc1-n1c(=O)c(C#N)c(-c2ccc([N+](=O)[O-])cc2)c2cc(C(=O)c3ccccc3O)cnc21 | -11% | 2.6µM* | 1.9µM* | -16% | 22%
O=C1C=C(c2ccc(Cl)cc2)OC2(CCCC2)O1 | ? | ? | 13µM* | -21% | -22%
Cc1ccc(S(=O)(=O)N(C)CC(O)Cn2c3ccccc3c3ccccc32)cc1 (stereo not given) | -1% | ? | -25% | 7% | -29%
CC(=O)c1ccc(NC(=O)CSc2nc(Nc3ccccc3)nc(N3CCOCC3)n2)cc1 | 13% | ? | 2% | -27% | -6%
O=C(/C=C/c1ccccc1)NCCCNC(=O)/C=C/c1ccccc1 | 3% | ? | 8.3µM* | -2% | /
CCOC(=O)c1cnc2ccc(OCC)cc2c1NCc1cccnc1 | 7% | ? | 6.6µM* | -3% | -21%
Cc1ccc(S(=O)(=O)N2CCCC2CNC(=O)c2ccc3c(c2)OCO3)cc1 (stereo not given) | -7% | ? | 15µM* | -7% | /
N#CC1=C(N)Oc2ccc3ccc(O)cc3c2C1c1cccnc1 (stereo not given) | -2% | 1.3µM* | ? | 0% | -1%
Oc1ccc(Br)cc1-c1cc(-c2ccccc2)n[nH]1 | 92% | 5.2µM* | 3.3µM* | -3% | -17%
Cc1cc(C(=O)OCC(=O)N2CC(=O)Nc3ccccc32)c(C)n1-c1ccc(F)cc1 | 8% | 4.7µM* | 2.6µM* | -1% | 7%
Cc1ccc(S(=O)(=O)N2[C@@H](c3ccc(C(C)(C)C)cc3)C(C(=O)O)=CC[C@H]2c2ccc3c(c2)OCO3)cc1 | 0% | / | / | / | /
C=CCON1C(=O)C(=O)N(OCC=C)[C@H]2CCCC[C@H]21 | -7% | 16% | 30% | 0% | -3%
SMILES | AMA1-RON2 inh | Pf growth 48h | Pf growth 96h | Sm TGR inh | NS1 function inh
Nc1ccc[n+](CC(=O)c2ccccc2)c1 | 0% | -1% | 69% | 11% | 7%
CCC(C)NC(=O)CCn1c(-c2ccccc2)cc(C(C)=O)c1C (stereo not given) | -2% | 7% | ? | -2% | -9%
CC(=O)N1[C@H](Cc2ccccc2)C=C[C@]1(C)C(=O)NCc1ccc(C)o1 | 3% | -20% | ? | 8.9µM* | -23%
Cc1ccc(NC(=S)NC(=O)C2CC2)cc1Cl | 18% | -26% | 9.3µM* | ? | -22%
Cc1nn(C)c(C)c1-c1c(C#N)c(N)nc2c1CCCCCC2 | -5% | ? | ? | 11% | 5%
Cc1cccc(CCNC(=O)c2cc(=O)[nH]c3ccc(Br)cc23)c1 | / | 18% | 10µM* | 2% | -4%
COC(=O)c1ccc2[nH]c3c(c2c1)CC(C)CC3 (stereo not given) | -21% | 29% | ? | 0% | -5%
COc1ccc(C(=O)c2c(N)sc3c2CCN(C(=O)OC(C)(C)C)C3)cc1 | 57% | 13µM* | ? | ? | 4%
CCOC(=O)C1=C(C)NC(=O)NC1c1cn(-c2ccccc2)nc1-c1cccs1 (stereo not given) | -2% | ? | ? | -8% | -59%
CC1CC(C)(C)NC(=S)N1CC(=O)N1CCN(Cc2ccc3c(c2)OCO3)CC1 (stereo not given) | 6% | 0% | 2% | 3% | /
CCOc1ccccc1NC(=O)C1CCN(S(=O)(=O)c2ccccc2)CC1 | / | / | / | -13% | /
Cc1cccc(OCC(=O)Nc2cc(C)ccc2O)c1 | 5% | 12µM* | ? | 12% | -61%
CCn1ncc(/C=N\NC(=O)c2cc(-c3ccc(C)cc3C)nc3ccccc23)c1C | 14% | / | ? | 5% | -1%
CCC(C)(C)NC(=O)C(C(C)C)N(CC1CCCO1)C(=O)CNS(=O)(=O)c1ccccc1 (stereo not given) | 15% | ? | -3% | 5% | 3%
OCC1OC(n2cnc3c(/C=C(\O)c4ccccc4)ncnc32)C(O)C1O (stereo not given) | 71% | / | / | / | /
COC(=O)c1c(C)oc2c1cc(NS(=O)(=O)c1ccc(C(=O)O)cc1)c1ccccc12 | 0% | 34% | ? | 50µM* | -19%
CCCCCn1nnnc1-c1nc2cc(C)c(C)cc2[nH]c1=O | -3% | / | / | / | /
O=S(=O)(c1ccccc1F)N1CCN(c2nc(-c3cccnc3)nc3ccccc23)CC1 | 8% | 12µM* | ? | -7% | /
O=C(CSc1c2c(nc3ccccc13)CCCC2)NCc1ccco1 | -12% | ? | -11% | ? | /
COc1nc(Nc2nc3ccccc3c(=O)[nH]2)nc2ccc(C)cc12 | 12% | 2.6µM* | ? | -2% | -6%
O=C(NC(Cc1ccccc1)C(=O)N1CCN(c2ccccc2O)CC1)c1ccccc1 (stereo not given) | -5% | 8.3µM* | 6.6µM* | -1% | /
